Assay results taken from ChEMBL document CHEMBL2218924, “A broad activity screen in support of a chemogenomic map for kinase signalling research and drug discovery” (Biochem J, 2013).

How the values were obtained:
[1] = target: Focal adhesion kinase 1 (Homo sapiens) (UniProt Q05397); settings: at 10 µM
[2] = target: Fibroblast growth factor receptor 1 (Homo sapiens) (UniProt P11362); settings: at 1 µM
[3] = target: Fibroblast growth factor receptor 1 (Homo sapiens) (UniProt P11362); settings: at 10 µM
[4] = target: Tyrosine-protein kinase Fes/Fps (Homo sapiens) (UniProt P07332); settings: at 1 µM
[5] = target: Tyrosine-protein kinase Fes/Fps (Homo sapiens) (UniProt P07332); settings: at 10 µM
[6] = target: Receptor-type tyrosine-protein kinase FLT3 (Homo sapiens) (UniProt P36888); settings: at 1 µM
Chain of Receptor-type tyrosine-protein kinase FLT3 (Homo sapiens) (P36888 whole entry): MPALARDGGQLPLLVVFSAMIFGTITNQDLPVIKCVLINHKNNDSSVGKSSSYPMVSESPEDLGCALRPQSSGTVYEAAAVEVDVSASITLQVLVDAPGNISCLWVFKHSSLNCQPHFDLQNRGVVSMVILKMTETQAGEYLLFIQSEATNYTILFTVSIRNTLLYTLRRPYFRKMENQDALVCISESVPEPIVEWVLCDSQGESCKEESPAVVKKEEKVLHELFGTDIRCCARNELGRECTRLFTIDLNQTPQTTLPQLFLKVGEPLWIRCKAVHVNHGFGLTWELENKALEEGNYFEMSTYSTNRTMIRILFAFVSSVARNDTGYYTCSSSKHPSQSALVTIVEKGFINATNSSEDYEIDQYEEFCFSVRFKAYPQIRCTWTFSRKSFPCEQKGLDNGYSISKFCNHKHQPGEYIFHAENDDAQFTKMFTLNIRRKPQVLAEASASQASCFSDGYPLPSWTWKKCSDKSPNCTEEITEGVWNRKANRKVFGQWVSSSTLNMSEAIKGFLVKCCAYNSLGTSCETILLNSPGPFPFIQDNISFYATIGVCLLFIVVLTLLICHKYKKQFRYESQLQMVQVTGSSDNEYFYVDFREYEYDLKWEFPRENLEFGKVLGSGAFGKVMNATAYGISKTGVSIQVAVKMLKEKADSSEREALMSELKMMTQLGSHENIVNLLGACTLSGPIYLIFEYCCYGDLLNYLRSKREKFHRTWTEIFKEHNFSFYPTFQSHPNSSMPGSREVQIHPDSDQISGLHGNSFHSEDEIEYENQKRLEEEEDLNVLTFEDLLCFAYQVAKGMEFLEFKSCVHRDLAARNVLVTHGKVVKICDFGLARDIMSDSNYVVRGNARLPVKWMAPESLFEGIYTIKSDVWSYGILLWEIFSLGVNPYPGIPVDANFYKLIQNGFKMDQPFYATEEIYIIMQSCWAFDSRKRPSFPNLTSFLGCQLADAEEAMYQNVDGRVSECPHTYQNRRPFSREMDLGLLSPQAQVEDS

[7] = target: Receptor-type tyrosine-protein kinase FLT3 (Homo sapiens) (UniProt P36888); settings: at 10 µM
[8] = target: Vascular endothelial growth factor receptor 3 (Homo sapiens) (UniProt P35916); settings: at 1 µM
[9] = target: Fibroblast growth factor receptor 3 (Homo sapiens) (UniProt P22607); settings: at 10 µM
[10] = target: Fibroblast growth factor receptor 4 (Homo sapiens) (UniProt P22455); settings: at 10 µM
Chain of Fibroblast growth factor receptor 4 (Homo sapiens) (P22455 22-802 limits assumed): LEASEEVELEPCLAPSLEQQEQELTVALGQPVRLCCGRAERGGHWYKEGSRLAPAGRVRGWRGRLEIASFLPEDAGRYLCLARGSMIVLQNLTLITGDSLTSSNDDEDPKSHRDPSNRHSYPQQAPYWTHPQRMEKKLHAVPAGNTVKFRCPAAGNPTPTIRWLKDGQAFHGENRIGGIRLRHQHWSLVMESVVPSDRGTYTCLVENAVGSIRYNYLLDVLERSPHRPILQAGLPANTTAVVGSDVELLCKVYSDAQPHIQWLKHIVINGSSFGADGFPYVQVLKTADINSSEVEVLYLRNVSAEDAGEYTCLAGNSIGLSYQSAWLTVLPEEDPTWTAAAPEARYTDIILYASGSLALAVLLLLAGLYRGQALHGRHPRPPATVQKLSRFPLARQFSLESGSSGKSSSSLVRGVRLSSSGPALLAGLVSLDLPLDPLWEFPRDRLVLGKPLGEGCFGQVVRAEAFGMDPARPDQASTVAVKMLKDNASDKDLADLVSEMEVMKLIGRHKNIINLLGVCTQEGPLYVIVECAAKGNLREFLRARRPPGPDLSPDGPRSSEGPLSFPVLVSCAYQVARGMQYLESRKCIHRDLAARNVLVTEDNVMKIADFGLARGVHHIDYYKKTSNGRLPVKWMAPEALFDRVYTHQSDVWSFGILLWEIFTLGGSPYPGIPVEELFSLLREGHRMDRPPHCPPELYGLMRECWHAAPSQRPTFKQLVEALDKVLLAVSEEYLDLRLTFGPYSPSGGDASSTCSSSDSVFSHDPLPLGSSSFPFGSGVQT

[11] = target: Tyrosine-protein kinase Fer (Homo sapiens) (UniProt P16591); settings: at 1 µM
Chain of Tyrosine-protein kinase Fer (Homo sapiens) (P16591 whole entry, looked up): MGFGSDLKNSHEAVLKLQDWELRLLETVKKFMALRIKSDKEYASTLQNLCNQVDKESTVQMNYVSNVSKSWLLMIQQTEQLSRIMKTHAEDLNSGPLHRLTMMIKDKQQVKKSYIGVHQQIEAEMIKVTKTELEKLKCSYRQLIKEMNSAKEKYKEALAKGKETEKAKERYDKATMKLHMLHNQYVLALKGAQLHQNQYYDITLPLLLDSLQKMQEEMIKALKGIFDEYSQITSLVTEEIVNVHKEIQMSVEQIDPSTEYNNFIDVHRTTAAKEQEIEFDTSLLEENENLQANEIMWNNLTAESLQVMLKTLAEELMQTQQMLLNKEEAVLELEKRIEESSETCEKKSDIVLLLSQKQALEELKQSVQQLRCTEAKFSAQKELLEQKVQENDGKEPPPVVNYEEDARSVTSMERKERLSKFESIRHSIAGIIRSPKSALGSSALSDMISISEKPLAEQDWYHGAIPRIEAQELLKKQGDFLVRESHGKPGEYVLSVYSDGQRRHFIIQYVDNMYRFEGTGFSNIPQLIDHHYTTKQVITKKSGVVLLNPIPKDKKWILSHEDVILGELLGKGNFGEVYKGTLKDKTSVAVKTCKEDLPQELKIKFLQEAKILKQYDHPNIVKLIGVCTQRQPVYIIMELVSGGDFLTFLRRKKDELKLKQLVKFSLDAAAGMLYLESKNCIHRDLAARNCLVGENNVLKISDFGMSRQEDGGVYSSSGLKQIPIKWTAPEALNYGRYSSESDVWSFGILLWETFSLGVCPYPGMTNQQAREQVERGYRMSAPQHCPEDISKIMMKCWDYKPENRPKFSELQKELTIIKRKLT

[12] = target: Tyrosine-protein kinase Fer (Homo sapiens) (UniProt P16591); settings: at 10 µM
[13] = target: Vascular endothelial growth factor receptor 1 (Homo sapiens) (UniProt P17948); settings: at 1 µM
Chain of Vascular endothelial growth factor receptor 1 (Homo sapiens) (P17948 whole entry): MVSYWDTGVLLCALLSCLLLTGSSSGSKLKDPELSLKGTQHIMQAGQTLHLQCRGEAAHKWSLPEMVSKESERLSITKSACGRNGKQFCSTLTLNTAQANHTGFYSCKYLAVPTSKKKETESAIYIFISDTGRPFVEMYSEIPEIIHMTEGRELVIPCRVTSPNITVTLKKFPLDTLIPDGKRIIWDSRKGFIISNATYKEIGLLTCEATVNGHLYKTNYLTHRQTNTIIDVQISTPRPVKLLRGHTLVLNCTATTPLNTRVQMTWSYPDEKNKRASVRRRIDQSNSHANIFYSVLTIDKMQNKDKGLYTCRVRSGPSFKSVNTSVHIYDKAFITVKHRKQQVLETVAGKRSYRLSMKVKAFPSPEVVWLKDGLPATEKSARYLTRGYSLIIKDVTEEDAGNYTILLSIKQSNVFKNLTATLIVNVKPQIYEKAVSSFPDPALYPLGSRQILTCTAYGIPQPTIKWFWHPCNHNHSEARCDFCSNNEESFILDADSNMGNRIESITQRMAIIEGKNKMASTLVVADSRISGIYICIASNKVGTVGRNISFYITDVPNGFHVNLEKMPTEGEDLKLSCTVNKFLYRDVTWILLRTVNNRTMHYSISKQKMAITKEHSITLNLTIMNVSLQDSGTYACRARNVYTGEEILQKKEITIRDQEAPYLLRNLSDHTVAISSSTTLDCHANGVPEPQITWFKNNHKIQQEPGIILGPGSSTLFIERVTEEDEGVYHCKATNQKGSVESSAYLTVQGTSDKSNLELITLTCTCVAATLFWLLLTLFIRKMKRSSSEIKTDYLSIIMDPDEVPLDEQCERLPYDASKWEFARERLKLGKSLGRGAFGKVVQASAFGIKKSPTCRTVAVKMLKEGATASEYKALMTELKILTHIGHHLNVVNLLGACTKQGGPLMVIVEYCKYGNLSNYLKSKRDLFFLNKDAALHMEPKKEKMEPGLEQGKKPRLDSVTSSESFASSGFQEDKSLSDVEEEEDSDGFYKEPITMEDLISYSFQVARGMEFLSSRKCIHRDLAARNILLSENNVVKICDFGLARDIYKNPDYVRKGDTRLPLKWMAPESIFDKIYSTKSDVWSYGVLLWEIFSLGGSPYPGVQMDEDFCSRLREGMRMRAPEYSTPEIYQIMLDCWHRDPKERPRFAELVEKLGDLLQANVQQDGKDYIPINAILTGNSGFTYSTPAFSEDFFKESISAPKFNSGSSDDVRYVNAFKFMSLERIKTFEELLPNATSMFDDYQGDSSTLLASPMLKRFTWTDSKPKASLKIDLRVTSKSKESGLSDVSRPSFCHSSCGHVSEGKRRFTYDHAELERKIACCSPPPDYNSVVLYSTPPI

[14] = target: Vascular endothelial growth factor receptor 1 (Homo sapiens) (UniProt P17948); settings: at 10 µM
[15] = target: Fibroblast growth factor receptor 2 (Homo sapiens) (UniProt P21802); settings: at 1 µM
Chain of Fibroblast growth factor receptor 2 (Homo sapiens) (P21802 22-821 limits assumed): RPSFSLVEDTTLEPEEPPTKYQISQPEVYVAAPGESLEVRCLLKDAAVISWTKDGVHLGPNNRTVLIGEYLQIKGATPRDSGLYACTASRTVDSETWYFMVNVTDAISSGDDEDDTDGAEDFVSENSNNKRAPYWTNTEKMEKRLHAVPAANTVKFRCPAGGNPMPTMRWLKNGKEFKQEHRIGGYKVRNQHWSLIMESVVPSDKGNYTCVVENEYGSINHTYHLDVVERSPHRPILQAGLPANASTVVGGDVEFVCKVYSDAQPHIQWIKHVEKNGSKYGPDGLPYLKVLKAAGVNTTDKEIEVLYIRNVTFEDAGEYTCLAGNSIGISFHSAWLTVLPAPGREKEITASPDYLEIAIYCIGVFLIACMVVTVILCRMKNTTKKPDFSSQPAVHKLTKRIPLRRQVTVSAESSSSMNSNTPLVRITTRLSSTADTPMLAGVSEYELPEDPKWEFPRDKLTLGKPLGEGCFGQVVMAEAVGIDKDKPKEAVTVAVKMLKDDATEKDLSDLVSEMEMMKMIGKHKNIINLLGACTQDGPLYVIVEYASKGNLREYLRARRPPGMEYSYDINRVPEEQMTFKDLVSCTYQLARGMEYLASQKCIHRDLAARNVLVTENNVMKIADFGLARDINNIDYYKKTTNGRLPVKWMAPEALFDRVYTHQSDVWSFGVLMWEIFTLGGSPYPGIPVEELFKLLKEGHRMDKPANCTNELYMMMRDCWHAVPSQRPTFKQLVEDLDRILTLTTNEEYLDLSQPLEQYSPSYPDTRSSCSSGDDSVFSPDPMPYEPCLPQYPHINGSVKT

[16] = target: Fibroblast growth factor receptor 2 (Homo sapiens) (UniProt P21802); settings: at 10 µM
[17] = target: Tyrosine-protein kinase Fgr (Homo sapiens) (UniProt P09769); settings: at 1 µM
[18] = target: Tyrosine-protein kinase Fgr (Homo sapiens) (UniProt P09769); settings: at 10 µM
[19] = target: Fibroblast growth factor receptor 3 (Homo sapiens) (UniProt P22607); settings: at 1 µM
[20] = target: Fibroblast growth factor receptor 4 (Homo sapiens) (UniProt P22455); settings: at 1 µM

Structure (SMILES) | residual activity [1] | residual activity [2] | residual activity [3] | residual activity [4] | residual activity [5] | residual activity [6] | residual activity [7] | residual activity [8] | residual activity [9] | residual activity [10] | residual activity [11] | residual activity [12] | residual activity [13] | residual activity [14] | residual activity [15] | residual activity [16] | residual activity [17] | residual activity [18] | residual activity [19] | residual activity [20]
NC(=O)c1cccc(-c2cc(Nc3ccc(OC(F)(F)F)cc3)ncn2)c1 | 95% | 96% | 92% | 125% | 99% | 97% | 93% | 90% |  |  |  |  |  |  |  |  |  |  |  | 
O=C(Nc1ccc(Cl)cc1)c1ccccc1NCc1ccncc1 | 73% | 75% | 10% |  |  |  | 65% | 0% | 73% | 78% | 131% | 101% | 0% | 2% |  |  |  |  |  | 
Oc1cccc(-c2nc(N3CCOCC3)c3oc4ncccc4c3n2)c1 | 50% | 97% | 78% | 137% |  | 89% | 72% |  |  | 99% | 119% | 99% | 91% | 80% | 122% | 123% | 118% | 97% |  | 
O=C1NC(=O)c2c1c1c3ccccc3[nH]c1n1cncc21 | 25% | 41% | 9% | 79% | 56% | 18% | 5% | 0% | 41% | 80% |  |  | 16% | 3% | 72% | 32% | 75% | 45% | 76% | 102%
CC(C)(C)n1nc(Cc2cccc3ccccc23)c2c(N)ncnc21 | 81% | 28% | 2% | 95% | 27% | 102% | 75% | 42% |  | 72% | 104% | 39% | 62% | 14% | 62% | 18% | 35% | 4% |  | 115%
O=c1cc(N2CCNCC2)oc2c(-c3ccccc3)cccc12 | 88% | 105% | 84% |  | 89% | 78% | 81% | 96% |  | 67% |  | 95% | 88% | 95% |  |  |  | 90% |  | 
CC(C)N(CCC(=O)c1ccc2ccccc2c1)Cc1ccccc1 | 85% | 125% |  |  |  |  | 82% |  |  |  |  | 87% |  |  |  |  |  |  |  | 
c1ccc(-c2cnc(Nc3ccc(OCCN4CCCC4)cc3)s2)cc1 | 46% | 59% | 8% | 123% | 59% | 4% | 0% | 2% |  |  | 111% |  | 4% | 0% | 80% | 28% | 63% | 11% |  | 
NC(=O)Nc1sc(-c2ccc(F)cc2)cc1C(N)=O | 9% | 29% | 5% | 78% | 24% | 22% | 3% | 4% | 15% | 91% | 83% | 50% | 17% | 2% | 50% | 10% | 28% | 4% | 81% | 106%
O=C1Nc2ccc(Cl)cc2/C1=C/c1cc(Cl)c(O)c(Cl)c1 | 58% | 93% | 53% |  |  | 21% | 1% | 3% | 62% |  |  |  | 55% | 1% | 80% | 39% | 96% | 42% | 96% | 
O=C1C(Cl)=C(N2C(=O)CCC2=O)C(=O)c2ccccc21 | 90% | 118% | 94% | 83% | 97% | 90% | 87% | 91% |  | 91% | 87% | 91% | 96% | 84% | 100% | 89% | 94% | 96% |  | 98%
CCOC(=O)c1c(C)[nH]c(/C=C2\C(=O)Nc3ccccc32)c1C | 89% | 98% | 80% | 119% | 80% | 6% | 9% | 1% |  |  |  |  | 38% | 15% | 83% | 85% | 87% | 74% |  | 
Cn1sc(=O)n(Cc2ccccc2)c1=O | 61% | 92% | 86% | 93% | 85% | 86% | 81% | 85% | 126% |  | 90% | 91% | 85% | 73% |  |  | 90% | 95% | 135% | 
CC(C)c1nn(-c2c(Cl)cccc2Cl)c2nc(Cc3ccc(OCCO)cc3)[nH]c(=O)c12 | 66% | 70% | 27% | 109% | 97% | 81% | 81% | 84% | 99% |  | 100% | 95% | 90% | 82% | 108% | 86% |  | 95% | 104% | 
CCCCc1c(-c2ccc(O)cc2)[nH]c2nccnc12 | 19% | 41% | 11% | 35% | 12% | 29% | 6% | 6% |  | 99% | 86% | 81% | 43% | 11% | 85% | 59% | 57% | 36% |  | 127%
CN(C)S(=O)(=O)c1ccc2c(c1)/C(=C/c1cc3c([nH]1)CCCC3)C(=O)N2 | 8% | 36% | 54% | 82% | 61% | 27% | 41% | 33% | 90% | 87% | 59% | 68% | 67% | 56% | 51% | 30% | 21% | 9% |  | 84%
Nc1ncnc2c1cnn2-c1ccccc1 | 95% | 127% | 94% |  |  | 95% | 55% | 99% | 83% | 97% |  |  | 96% | 88% | 96% | 83% |  | 85% | 76% | 
Cc1cc(C)c(/C=C2\C(=O)Nc3ccccc32)[nH]1 | 9% | 65% | 13% |  |  | 1% | 0% | 1% | 68% |  | 100% | 55% | 3% | 0% |  |  | 53% | 30% | 80% | 124%
CCCCc1c(-c2ccc(OC)cc2)[nH]c2nccnc12 | 49% | 46% | 46% | 34% | 51% | 27% | 30% | 6% | 114% | 91% | 84% | 91% | 44% | 32% | 88% | 60% | 61% | 78% |  | 109%
Nc1nccc(-c2c(-c3ccc(F)cc3)ncn2C2CCNCC2)n1 | 71% | 119% | 27% |  |  |  |  | 69% | 83% |  |  |  |  |  | 113% | 67% |  | 25% | 120% | 
O=C(c1cc2cc(O)ccc2[nH]1)c1cc2cc(O)ccc2[nH]1 | 65% | 40% | 5% |  | 28% | 0% | 0% | 4% | 20% |  |  | 55% | 20% | 2% | 83% | 24% | 5% | 2% | 70% | 
O=C1NC(=O)C(c2cn(CCCn3ccnc3)c3ccccc23)=C1Nc1ccccc1 | 71% | 77% | 17% |  |  | 14% | 0% | 58% |  |  | 102% | 52% | 51% | 11% | 113% | 57% |  | 59% |  | 
Cn1c2ccccc2c2c3c(c4c5ccccc5n(CCC#N)c4c21)CNC3=O | 17% | 7% | 6% |  |  | 0% | 0% | 2% |  |  | 4% | 4% | 4% | 4% | 53% | 46% | 41% | 47% |  | 111%
O=C1Cc2c([nH]c3ccc(Br)cc23)-c2ccccc2N1 | 28% | 87% | 32% | 63% | 38% | 65% | 34% | 56% | 87% | 96% |  |  | 77% | 39% |  |  |  |  | 127% | 
O=S(=O)(NCCNC/C=C/c1ccc(Br)cc1)c1cccc2cnccc12 | 30% |  | 35% | 75% | 27% |  | 46% | 81% | 80% |  |  | 71% |  | 35% |  |  |  | 59% |  | 
CCN(CC)CCNC(=O)c1c(C)[nH]c(/C=C2\C(=O)Nc3ccc(Cl)cc32)c1C | 4% | 7% | 1% | 14% | 2% | 1% | -1% | 0% | 1% |  | 79% | 14% | 5% | 0% | 14% | 3% | 8% | 2% | 8% | 
Nc1ncnc2c1c(-c1ccc(Oc3ccccc3)cc1)cn2C1CCCC1 | 46% | 13% | -1% | 112% | 52% | 19% | 0% | 1% | 7% | 46% | 100% | 45% | 15% | 0% | 37% | 3% | 2% | 0% | 41% | 100%
